# An excerpt weighted towards active compounds, which were near 22% of everything screened.
# CYP2C9 activ = human CYP2C9 activators, primary screen, biochemical, luminescence. Cytochrome P450 2C9 (Homo sapiens), P11712. 96,000 tested, 1.4% active. recombinant CYP2C9, luciferin-H conversion; hits give high values; factor 1 = untreated enzyme, 0 = blocked. activation factor at 5 µM;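 active = activation factor of 2 or more for CYP2C9 at a 5 µM dose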
# CYP2C9 inh = blockers of cytochrome P450 2C9 activity – biochemical, luminescence, ADME assay, primary screen | 96,000 tested, 20% active | inhibition, % at 5 µM | CYP2C9 Supersomes, luciferin-H conversion | P11712;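 active = blocking of liver enzyme CYP2C9 beyond about 50% at 5 µM, limit read from the data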
# CYP2C19 act = human CYP2C19 activators, primary screen, biochemical, luminescence; activation factor at 5 µM; recombinant CYP2C19, luciferin-H EGE luminescence; hits give high values; 0 = fully inhibited enzyme, 1 = untreated enzyme; 96,000 tested, under 10 active; AID 1025, 2008;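 active = activation factor of at least 2 at 5 µM in the primary screen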
# Target sequence (P33261 whole entry, looked up): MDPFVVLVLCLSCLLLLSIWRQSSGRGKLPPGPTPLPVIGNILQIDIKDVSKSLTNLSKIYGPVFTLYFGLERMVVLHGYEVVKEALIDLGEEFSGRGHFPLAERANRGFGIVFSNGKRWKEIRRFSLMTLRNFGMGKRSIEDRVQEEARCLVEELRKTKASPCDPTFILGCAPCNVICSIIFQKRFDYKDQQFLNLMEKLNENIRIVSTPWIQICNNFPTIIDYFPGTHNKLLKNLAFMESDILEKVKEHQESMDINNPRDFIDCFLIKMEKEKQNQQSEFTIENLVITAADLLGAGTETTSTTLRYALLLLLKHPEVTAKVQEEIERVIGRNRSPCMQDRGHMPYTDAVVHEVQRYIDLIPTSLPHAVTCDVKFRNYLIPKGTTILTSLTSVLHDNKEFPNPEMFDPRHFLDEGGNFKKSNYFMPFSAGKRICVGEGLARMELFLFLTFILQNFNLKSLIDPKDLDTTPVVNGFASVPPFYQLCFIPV
# CYP2C19 inh = blockers of cytochrome P450 2C19 activity – biochemical, luminescence, ADME assay, primary screen | P33261 | CYP2C19 Supersomes, luciferin-H EGE luminescence, 30 min | inhibition, % at 5 µM | 96,000 tested, 21% active | AID 778, 2007;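 active = CYP2C19 inhibition above a set limit at 5 µM in the primary screen, cut at about 50% in these data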
# E-sel TNF inh = E-selectin induction blockers in HUVEC – imaging, immunofluorescence, high content, primary screen; HUVEC TNFa-induced E-selectin immunofluorescence; inhibition, % at 2 µM; 120,000 tested, 0.71% active; AID 1246, 2008;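 active = inhibition above the batch mean plus 3 SD, and confirmed as a hit on visual image review, cut at about 43% in these data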
# cytoskel mod = modifiers of F-actin cytoskeleton organization, primary screen, imaging, HUVEC, phalloidin staining, high-content imaging; inhibition, % at 2 µM; HUVEC TNFa F-actin phalloidin imaging; 91,000 tested, 0.18% active;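 active = inhibition above the batch mean plus 3 SD and confirmed as a hit by visual image inspection, cut at about 30% in these data, passing the limit was not always enough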
# Numbers stand for hits; i = inactive; nt = no result given.
SMILES,CYP2C9 activ,CYP2C9 inh,CYP2C19 act,CYP2C19 inh,E-sel TNF inh,cytoskel mod
CCCCCCCOC(=O)C1=C(C)Nc2ncnn2C1c1cccs1 (stereo not given),i,64,i,74,i,nt
CCCCCCCCOC(=O)C1=C(C)Nc2nnnn2C1c1cccs1 (stereo not given),i,94,i,76,i,nt
COC(=O)c1cc(COc2ccc3c(c2)oc(=O)c2ccccc23)c(C)o1,i,i,i,52,i,i
Cc1c(C(=O)O)[nH]c2c1C(=O)CC(c1ccc(Cl)cc1)C2 (stereo not given),i,i,i,i,i,i
CS(=O)(=O)N(CC(=O)Nc1cccc(Cl)c1)c1ccccc1Cl,i,90,i,97,i,i
Cc1ccc(S(=O)(=O)[N-]c2nc3ccccc3nc2-n2cc[n+](CCC(C)C)c2)cc1,i,94.4,i,56.2,i,i
O=C(CN1CCN(c2ccccn2)CC1)Nc1ccc(OCc2ccccc2)cc1,i,i,i,i,i,i
COc1ccccc1CN=C1NC(=O)C(CC(=O)Nc2ccc(OC)c(OC)c2)S1 (stereo not given),i,i,i,i,i,i
O=C1CC(c2ccccc2)CC(O)=C1C=NC1CCCC1 (stereo not given),i,i,i,79,i,i
Cc1nnc(SCc2cnc(-c3ccc(C(C)C)cc3)s2)n1C,i,i,i,i,i,i
Cc1ccc(S(=O)(=O)N/N=C/c2c(C)nn(-c3ccccc3)c2C)cc1,i,75,i,56,i,i
CC1CCCC(C)N1C(=O)CSc1nnc(COc2ccccc2)n1-c1ccccc1 (stereo not given),i,i,i,65,i,i
Cc1csc(NC(=O)C2CCCC2)n1,i,i,i,i,i,i
CC(C)OC(=O)CSc1nnc2n1C(C)(C)Cc1ccccc1-2,i,52.9,i,i,i,i
CCNC(=S)NNC(=O)c1cc(-c2cccc(OCC)c2)nc2ccccc12,i,84.1,i,i,i,i
CCOc1ccc(C(CC(=O)O)NC(=O)c2cccs2)cc1 (stereo not given),nt,nt,nt,nt,i,nt
CN=C1S/C(=C\c2cc(C)n(-c3ccccc3F)c2C)C(=O)N1C,i,i,i,i,i,i
Cc1cccc(S(=O)(=O)c2c(N)n(/N=C/c3cccnc3)c3nc4ccccc4nc23)c1,i,i,i,i,i,i
O=C(NC1CCCCC1)C1CCN(S(=O)(=O)N2CCOCC2)CC1,i,i,i,i,i,i
CCOC(=O)c1ccccc1NC(=O)CN(c1ccccc1C)S(C)(=O)=O,i,78,i,96,i,i
CCOc1ccccc1NC(=O)CSc1nnc(-c2ccccc2Cl)n1Cc1ccco1,i,i,i,70.2,i,i
CCOCCCNC(=O)c1cc(Sc2ccc(C)cc2)nc2ccccc12,nt,nt,nt,nt,i,nt
COc1ccccc1OCc1nnc(SCC(=O)NCc2ccco2)n1Cc1ccco1,i,58,i,62,i,i
CN(C)CCCNC(=S)N(Cc1cccs1)Cc1cc2cc3c(cc2[nH]c1=O)OCCO3,nt,nt,nt,nt,i,nt
CCn1c(=O)n(CC)c2cc(S(N)(=O)=O)ccc21,i,i,i,i,i,i
SMILES,CYP2C9 activ,CYP2C9 inh,CYP2C19 act,CYP2C19 inh,E-sel TNF inh,cytoskel mod
COc1ccc(OC)c(NC(=O)N[C@@H](Cc2ccccc2)C(=O)O)c1,i,i,i,i,nt,i
CC(C)(C)NS(=O)(=O)c1ccc(CCC(=O)O)cc1,i,i,i,i,i,i
CCN(CC(=O)Nc1cc(C)nn1-c1nc(C)cc(C)n1)Cc1ccccc1,i,83,i,69,i,nt
O=C(NC(Cc1ccccc1)C(=O)O)c1ccc(S(=O)(=O)N2CCCCC2)cc1 (stereo not given),i,78.5,i,i,i,i
Cc1ccc2[nH]cc(CCNC(=O)Nc3ccccc3)c2c1,i,53.5,i,97.1,i,i
Cc1ccc(S(=O)(=O)Cc2ccc(C(=O)N3CCc4ccccc4C3)o2)cc1,i,56.1,i,92.1,nt,i
COc1cc2c(cc1OC)-c1nnc(-c3cccs3)n1C1(CCCC1)C2,i,i,i,i,i,i
CC(C)(C)n1nnnc1C(c1cccs1)N1CCN(c2ccccc2)CC1 (stereo not given),i,79,i,i,i,i
O=C(Nc1nc(-c2cccs2)cs1)c1cccc(S(=O)(=O)N2CCCCC2)c1,i,84,i,51,i,i
COC(=O)c1ccc(/C=C/C(=O)c2ccc(OC)c(OC)c2)cc1,i,i,i,i,nt,i
Cc1onc(-c2ccccc2Cl)c1C(=O)N1CCN(c2ccccc2)CC1,i,i,i,i,i,i
